Bioassay records from PubChem.
In the library only some 6.6% were active in any assay of this set; here they are far more common.
KB-V1 MDR tox – qHTS assay for MDR1-selective chemotherapeutics: Primary screen using the drug-selected MDR subline cells KB-V1. KB-V1 MDR cells viability, CellTiter-Glo, 72 h. Potency, µM (top dose mostly 46.1 µM), hits mostly cytotoxic. hit rate 3.4% among 400,000. AID 1347076, 2019; further: on the % scale 0 is the no-effect control and ±100 the full control effect; nearly all actives have a fitted effect of over 60% in size
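Drug-selected KB-V1 cells, grown in DMEM lacking phenol red with 10% FBS, receive compound titrations; after three days at 37 degrees C, surviving cell ATP is quantified by CellTiter-Glo luminescence and responses normalized and curve-fitted.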
TGFb SMAD3 inh – qHTS for Inhibitors of TGF-b. Potency, µM (titrated, usually from 46.1 µM), without a hit: at the top dose activity, negative = inhibition, most hits filed as inhibitors. HepG2 CAGA-GFP TGF-b/SMAD3 reporter, GFP fluorescence, 18 h; TGF-beta stimulated, 500 pg/mL final. AID 588855, 2011. hit rate 1.2% among 410,000; further: on the % scale 0 is the no-effect control and ±100 the full control effect; nearly all actives have a fitted effect of over 65% in size
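Inhibition of TGF-beta-driven CAGA-GFP reporter expression in HEPG2 cells is measured by cellular GFP fluorescence after 18 h stimulation with 500 pg/mL recombinant TGF-beta in 1% FBS medium at 37 degrees C.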
HT1080 IDH1KD tx – qHTS for induction of synthetic lethality in tumor cells producing 2HG: qHTS for the HT-1080-IDH1KD cell line; AID 686971, 2013; HT-1080 IDH1 knockdown viability, ATP luminescence, 48 h; hit rate 2% among 360,000; Potency, µM (series often up to 46.1 µM), for inactives: at the highest dose activity, negative = toxicity, most hits filed as cytotoxic;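 further: 0% = DMSO wells and -100% = cell-free medium wells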
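Viability of IDH1-knockdown HT-1080 fibrosarcoma cells was assessed by CellTiter-Glo after 48 h at 37 °C with titrated compound; concentration-effect curves were classified by fit quality and response size.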
HT1080NT lethal – qHTS for induction of synthetic lethality in tumor cells producing 2HG: qHTS for the HT-1080-NT fibrosarcoma cell line; hit rate 1.6% among 360,000; HT-1080-NT fibrosarcoma viability, CellTiter-Glo ATP luminescence, 48 h; Potency, µM (series often up to 46.1 µM), for inactives: at the highest dose activity, negative = less viability, most hits filed as cytotoxic;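 further: NT is the 2HG producing partner of a matched IDH1 knockdown line; 0% = DMSO-treated cells and -100% = media-only wells without cells; nearly all actives have a fitted effect of over 55% in size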
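Toxicity toward the 2HG-producing NT line was scored as %Activity, normalised to DMSO and no-cell wells, from CellTiter-Glo luminescence after 48 hours' treatment.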
KB-3-1 tox – qHTS assay for MDR1-selective chemotherapeutics: Primary screen using the parental adenocarcinoma cell KB-3-1; KB-3-1 viability, CellTiter-Glo ATP luminescence, 72 h; AID 1347075, 2019; hit rate 1.4% among 400,000; Potency, µM (titrated, usually from 46.1 µM), hits mostly cytotoxic; further: on the % scale 0 is the no-effect control and ±100 the full control effect; nearly all actives have a fitted effect of over 60% in size
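Parental KB-3-1 viability, qHTS format: 72 h compound exposure, 37 °C; CellTiter-Glo; media-only wells and DMSO plates as controls; concentration-effect fits on corrected data.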
HepG2 tox – qHTS for Inhibitors of TGF-b: Cytotox Counterscreen | HepG2 CAGA-GFP viability, ATP luminescence, 18 h | Potency, µM (highest dose often 46.1 µM), inactives show at the highest dose activity change, negative = cytotoxicity, most hits filed as cytotoxic | hit rate 0.76% among 410,000
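CellTiter-Glo luminescence gave cytotoxicity after 18 hours at 37 degrees C. The cells were HepG2 CAGA-GFP in 1% FBS DMEM, stimulated with 500 pg/mL TGF-beta after compound addition. %Activity was normalised to no-cell wells (complete cell-killing) and DMSO (no toxicity), and curves were fitted and classified.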
Active calls of the source: *; i = inactive; ? = inconclusive; / = no result given; ! = not active in a repeat. The call rests on the fitted dose curve; in most records, active means well fitted curve in the direction sought with a large enough effect; inconclusive means small, poorly fitted or top-dose-only effect, or another doubt; inactive means no such curve, though single readings can be large; an effect the other way counts as inactive or inconclusive. Potency means the concentration at half of the fitted maximal effect.

SMILES | KB-V1 MDR tox | TGFb SMAD3 inh | HT1080 IDH1KD tx | HT1080NT lethal | KB-3-1 tox | HepG2 tox
CCOC(=O)CN(Cc1ccccc1)S(=O)(=O)c1ccc(NC(C)=O)cc1 | 15µM* | -9% | ? | 1% | i | 4%
COc1ccc(C)cc1NC(=O)C(NCC1CCCO1)c1ccccc1 (configuration not stated) | 16µM* | 8% | -23% | -4% | i | 10%
CCOc1ccc(CNC(=O)C2CCN(C3=NS(=O)(=O)C(c4ccc(C)cc4)=C3CC)CC2)cc1 | i | -7% | / | / | i | -28%
Cc1nc2cccnc2n1C1CCN(S(=O)(=O)c2ccc(C(C)C)cc2)CC1 | i | ? | / | / | i | -15%
CC(C)Oc1ccc(CNS(=O)(=O)c2ccc3c(c2)C(C)(C)C(=O)N3C)cc1 | i | ? | / | / | i | -34%
Cc1ccc(-n2c(O)c(/C=N/Nc3ccc(S(=O)(=O)N4CCOCC4)cc3[N+](=O)[O-])c3ccccc3c2=O)c(C)c1 | ? | ? | ? | 12µM* | i | -47%
COc1ccc(NC(=O)/C=C/c2cc(Br)ccc2OC)cc1 | i | 10% | 0% | -1% | i | -9%
CCCC1=Nc2cc(C(=O)NC3CCCC3)ccc2Sc2ccc(C)cc21 | / | 0.79µM* | / | / | / | -1%
O=C(Nc1nc2c(s1)CCCC2)c1ccc(Br)s1 | 5.2µM* | -21% | ? | ? | 16µM* | -32%
CCCc1nc2ccc(C)cn2c1Cc1cccc(F)c1 | i | ? | ? | -18% | i | -23%
Cc1ccc(S(=O)(=O)NC(=NCC(=O)O)c2ccccc2)cc1 | i | 4% | -3% | -1% | i | 3.2µM*
O=C1[C@H]2[C@H](C=CC[C@H]2C(=O)N2CCN(c3ccccc3)CC2)CCN1Cc1ccc(Cl)c(Cl)c1 | ? | 10µM*! | -5% | 0% | i | -13%
CCOc1ccc(CCN2C(=O)C(=O)N([C@@H](CC(C)C)CN3CCC[C@@H]3CN3C(=O)C(=O)NC[C@@H]3Cc3ccccc3)C[C@@H]2CC(C)C)cc1 | i | 10µM* | ? | ? | i | -37%
COc1ccc(S(=O)(=O)n2nc(OCc3cccs3)cc2N)cc1 | 21µM* | ? | 2% | -2% | i | -18%
CC(=O)c1ccc(N2CCN(C(=O)c3ccc4c(c3)OCO4)CC2)cc1 | / | -1% | 6% | -8% | / | -4%
COc1ccc(/C=C/C(=O)c2cc(F)ccc2OC(=O)c2ccccc2C)cc1OC | i | ? | 3.3µM* | 1.3µM* | ? | -77%
CCOCc1cc(CN2CCN(c3cccc(C(F)(F)F)c3)CC2)c(O)c2ncccc12 | / | 2.8µM* | / | / | / | -36%
CCn1c(NC(=O)C(C)C)c2ccccc2nc1=O | i | -20% | 9% | 15% | i | -5%
Cc1cc(NC(=O)CSc2ncc(C(=O)Nc3ccccc3)c(=O)n2C)no1 | / | -30% | / | / | / | -16%
Cn1cc(CN2CCC(n3nccc3NC(=O)c3ccccc3Cl)CC2)cn1 | ? | 8% | 16% | 14% | i | 0%
COc1ccc(C(C#N)=C2C=CC(=NO)C=C2)cc1 | ? | ? | 10µM* | 15µM* | ? | i
Cc1cccc(C(=O)NC(=S)N2CCN(C)CC2)c1 | i | -6% | 10µM* | 13µM* | i | -11%
CCOc1ccc(CCNC(=O)c2[nH]c(C)c(C(C)=O)c2C)cc1OCC | 18µM* | -2% | -28% | -2% | i | -19%
Nc1c(Br)cc2c([nH]c(=O)c3ccccc32)c1Br | i | ? | -9% | -5% | i | -7%
CC1CCCCC1NC(=S)Nc1ccc(SC(F)F)cc1 (configuration not stated) | ? | ? | ? | ? | ? | -38%
SMILES | KB-V1 MDR tox | TGFb SMAD3 inh | HT1080 IDH1KD tx | HT1080NT lethal | KB-3-1 tox | HepG2 tox
CC(=O)Oc1c(S(=O)(=O)c2ccccc2)c(C)nn1C(C)(C)C | i | 28% | -2% | -7% | i | -34%
CCOc1ccc(NC(=O)CN2C(=O)CSc3ccc(S(=O)(=O)N4CCOCC4)cc32)cc1 | ? | -2% | 6% | 6% | i | 0%
COc1ccccc1NC(=O)C1CCCN(c2nc(C)cc(C)n2)C1 (configuration not stated) | ? | -2% | 0% | 9% | i | -27%
COc1cc(C2C(=O)N(C3CCCCCC3)CC(=O)N2CCC2=CCCCC2)ccc1OC(C)C (configuration not stated) | / | 2% | / | / | / | -5%
CCOC(=O)c1ccc(NC(=O)C(CC)Sc2nc3ncccc3[nH]2)cc1 (configuration not stated) | / | -27% | / | / | / | -36%
O=C(NCc1ccco1)c1ccc2c(c1)N(Cc1ccccc1)C(=O)CS2 | 5.8µM* | -22% | -3% | -15% | i | -41%
COc1ccccc1NC(=S)N(Cc1ccco1)Cc1cc2cc(C)ccc2[nH]c1=O | ? | 4% | ? | ? | 1.8µM* | 13%
CC(C)CN1CCC(=O)N([C@H](CSc2ccccc2)Cc2ccccc2)CC1 | 13µM*! | ? | -9% | -1% | ? | -30%
Oc1ccccc1Nc1nc(NCc2ccco2)c2ccccc2n1 | i | ? | -6% | -13% | i | -74%
COCCNc1nc(NCc2ccc(NC(C)=O)cc2)c2sc(-c3ccccc3)cc2n1 | ? | ? | ? | 9.2µM* | ? | -105%
CCCOc1ccc(-c2nc(C#N)c(N3CCN(C)CC3)o2)cc1 | i | 24% | 2% | -16% | i | -21%
